Experimental data as given in ChEMBL document CHEMBL1961873, “Compounds: GSK PKIS; Assays: Nanosyn kinase panel” (2012).

Assays:
[1] = target: T1, Ephrin type-B receptor 2 (Homo sapiens) (UniProt P29323); conditions: at 1 µM
T1 sequence (whole entry): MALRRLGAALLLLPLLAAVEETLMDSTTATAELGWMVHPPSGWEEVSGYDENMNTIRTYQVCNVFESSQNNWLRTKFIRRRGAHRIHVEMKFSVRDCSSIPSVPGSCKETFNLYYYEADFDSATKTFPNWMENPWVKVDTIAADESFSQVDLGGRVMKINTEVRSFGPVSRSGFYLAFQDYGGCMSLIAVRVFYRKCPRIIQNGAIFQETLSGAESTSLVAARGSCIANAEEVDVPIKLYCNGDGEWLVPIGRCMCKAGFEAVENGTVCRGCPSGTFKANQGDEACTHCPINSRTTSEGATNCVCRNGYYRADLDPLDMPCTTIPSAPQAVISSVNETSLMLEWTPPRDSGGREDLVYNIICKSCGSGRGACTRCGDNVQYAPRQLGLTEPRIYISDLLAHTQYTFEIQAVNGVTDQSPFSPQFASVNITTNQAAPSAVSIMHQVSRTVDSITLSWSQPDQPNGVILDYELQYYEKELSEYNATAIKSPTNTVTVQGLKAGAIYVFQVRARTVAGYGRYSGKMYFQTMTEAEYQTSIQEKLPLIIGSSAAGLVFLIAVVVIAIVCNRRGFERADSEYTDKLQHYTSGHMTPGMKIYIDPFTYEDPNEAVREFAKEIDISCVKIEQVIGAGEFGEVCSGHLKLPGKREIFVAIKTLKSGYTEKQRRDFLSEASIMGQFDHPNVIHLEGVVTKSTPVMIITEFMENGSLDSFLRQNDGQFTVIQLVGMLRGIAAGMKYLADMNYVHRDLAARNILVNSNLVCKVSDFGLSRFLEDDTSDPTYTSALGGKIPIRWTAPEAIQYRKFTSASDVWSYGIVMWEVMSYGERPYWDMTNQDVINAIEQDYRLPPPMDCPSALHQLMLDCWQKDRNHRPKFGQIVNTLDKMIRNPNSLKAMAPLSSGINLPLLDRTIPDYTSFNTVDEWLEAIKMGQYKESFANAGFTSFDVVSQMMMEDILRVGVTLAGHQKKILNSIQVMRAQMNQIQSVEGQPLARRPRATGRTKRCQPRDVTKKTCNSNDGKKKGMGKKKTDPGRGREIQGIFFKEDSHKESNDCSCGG

[2] = target: T2, Ephrin type-B receptor 3 (Homo sapiens) (UniProt P54753); conditions: at 0.1 µM
T2 sequence (whole entry): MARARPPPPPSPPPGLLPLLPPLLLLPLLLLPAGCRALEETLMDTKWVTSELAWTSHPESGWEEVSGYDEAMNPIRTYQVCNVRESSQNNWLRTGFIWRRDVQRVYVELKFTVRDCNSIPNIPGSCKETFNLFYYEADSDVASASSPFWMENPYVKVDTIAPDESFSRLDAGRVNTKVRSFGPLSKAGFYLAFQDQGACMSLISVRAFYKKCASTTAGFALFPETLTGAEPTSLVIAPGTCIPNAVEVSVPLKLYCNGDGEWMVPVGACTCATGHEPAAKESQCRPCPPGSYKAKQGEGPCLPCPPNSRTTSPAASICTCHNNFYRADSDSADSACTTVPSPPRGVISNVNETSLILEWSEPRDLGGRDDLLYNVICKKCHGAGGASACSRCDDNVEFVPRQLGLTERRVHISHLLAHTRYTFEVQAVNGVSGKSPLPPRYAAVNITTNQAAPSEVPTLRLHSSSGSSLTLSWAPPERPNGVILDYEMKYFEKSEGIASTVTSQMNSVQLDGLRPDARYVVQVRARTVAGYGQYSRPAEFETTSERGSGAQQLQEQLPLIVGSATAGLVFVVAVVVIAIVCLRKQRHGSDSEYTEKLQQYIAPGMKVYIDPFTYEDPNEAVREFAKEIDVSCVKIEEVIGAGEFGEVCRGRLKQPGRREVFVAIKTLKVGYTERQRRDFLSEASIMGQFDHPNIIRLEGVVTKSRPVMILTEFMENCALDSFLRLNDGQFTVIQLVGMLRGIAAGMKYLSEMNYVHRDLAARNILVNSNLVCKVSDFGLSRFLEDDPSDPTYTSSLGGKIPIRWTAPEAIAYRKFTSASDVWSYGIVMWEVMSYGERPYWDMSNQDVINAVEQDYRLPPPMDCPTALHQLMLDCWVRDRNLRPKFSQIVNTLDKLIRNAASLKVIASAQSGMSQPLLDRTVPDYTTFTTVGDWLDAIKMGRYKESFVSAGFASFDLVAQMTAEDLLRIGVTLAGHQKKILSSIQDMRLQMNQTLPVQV

[3] = target: T2, Ephrin type-B receptor 3 (Homo sapiens); conditions: at 1 µM
[4] = target: T3, Ephrin type-B receptor 4 (Homo sapiens) (UniProt P54760); conditions: at 0.1 µM
T3 sequence (whole entry): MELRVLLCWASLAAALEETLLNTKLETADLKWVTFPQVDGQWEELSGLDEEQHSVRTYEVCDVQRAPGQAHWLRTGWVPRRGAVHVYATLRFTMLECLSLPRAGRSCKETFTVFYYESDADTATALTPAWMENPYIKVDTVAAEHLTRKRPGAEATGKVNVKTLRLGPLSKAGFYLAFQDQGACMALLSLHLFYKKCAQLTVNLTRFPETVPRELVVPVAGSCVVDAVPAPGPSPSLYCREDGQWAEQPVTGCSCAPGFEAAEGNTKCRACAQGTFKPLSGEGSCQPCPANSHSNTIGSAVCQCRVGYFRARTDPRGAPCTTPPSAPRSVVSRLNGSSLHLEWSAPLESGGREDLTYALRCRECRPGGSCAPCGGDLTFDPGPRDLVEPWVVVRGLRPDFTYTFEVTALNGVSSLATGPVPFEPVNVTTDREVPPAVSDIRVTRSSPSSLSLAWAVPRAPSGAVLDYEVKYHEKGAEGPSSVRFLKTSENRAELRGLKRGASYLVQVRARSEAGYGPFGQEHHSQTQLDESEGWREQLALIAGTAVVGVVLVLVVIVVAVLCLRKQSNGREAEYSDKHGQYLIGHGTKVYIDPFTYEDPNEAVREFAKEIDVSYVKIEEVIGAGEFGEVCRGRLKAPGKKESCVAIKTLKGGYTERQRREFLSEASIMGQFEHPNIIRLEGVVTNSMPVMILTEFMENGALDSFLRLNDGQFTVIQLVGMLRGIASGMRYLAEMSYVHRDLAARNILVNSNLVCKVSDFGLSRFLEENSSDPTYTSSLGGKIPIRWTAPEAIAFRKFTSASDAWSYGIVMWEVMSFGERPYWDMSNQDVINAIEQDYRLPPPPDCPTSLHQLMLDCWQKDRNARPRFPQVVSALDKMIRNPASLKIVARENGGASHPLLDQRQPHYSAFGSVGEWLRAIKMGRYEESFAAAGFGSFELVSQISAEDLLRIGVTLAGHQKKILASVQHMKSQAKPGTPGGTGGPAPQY

[5] = target: T3, Ephrin type-B receptor 4 (Homo sapiens); conditions: at 1 µM
[6] = target: Receptor tyrosine-protein kinase erbB-2 (Homo sapiens) (UniProt P04626); conditions: at 0.1 µM
[7] = target: Receptor tyrosine-protein kinase erbB-2 (Homo sapiens) (UniProt P04626); conditions: at 1 µM
[8] = target: Receptor tyrosine-protein kinase erbB-4 (Homo sapiens) (UniProt Q15303); conditions: at 0.1 µM
[9] = target: Receptor tyrosine-protein kinase erbB-4 (Homo sapiens) (UniProt Q15303); conditions: at 1 µM
[10] = target: Tyrosine-protein kinase Fer (Homo sapiens) (UniProt P16591); conditions: at 0.1 µM
[11] = target: Tyrosine-protein kinase Fer (Homo sapiens) (UniProt P16591); conditions: at 1 µM
[12] = target: Tyrosine-protein kinase Fes/Fps (Homo sapiens) (UniProt P07332); conditions: at 0.1 µM
[13] = target: Tyrosine-protein kinase Fes/Fps (Homo sapiens) (UniProt P07332); conditions: at 1 µM
[14] = target: Fibroblast growth factor receptor 1 (Homo sapiens) (UniProt P11362); conditions: at 0.1 µM
[15] = target: Fibroblast growth factor receptor 1 (Homo sapiens) (UniProt P11362); conditions: at 1 µM
[16] = target: Fibroblast growth factor receptor 2 (Homo sapiens) (UniProt P21802); conditions: at 0.1 µM
[17] = target: Fibroblast growth factor receptor 2 (Homo sapiens) (UniProt P21802); conditions: at 1 µM
[18] = target: Fibroblast growth factor receptor 3 (Homo sapiens) (UniProt P22607); conditions: at 0.1 µM
[19] = target: Fibroblast growth factor receptor 3 (Homo sapiens) (UniProt P22607); conditions: at 1 µM
[20] = target: Fibroblast growth factor receptor 4 (Homo sapiens) (UniProt P22455); conditions: at 0.1 µM;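 also: values are mean percent inhibition of FGFR4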
Chain of Fibroblast growth factor receptor 4 (Homo sapiens) (P22455 22-802 limits assumed): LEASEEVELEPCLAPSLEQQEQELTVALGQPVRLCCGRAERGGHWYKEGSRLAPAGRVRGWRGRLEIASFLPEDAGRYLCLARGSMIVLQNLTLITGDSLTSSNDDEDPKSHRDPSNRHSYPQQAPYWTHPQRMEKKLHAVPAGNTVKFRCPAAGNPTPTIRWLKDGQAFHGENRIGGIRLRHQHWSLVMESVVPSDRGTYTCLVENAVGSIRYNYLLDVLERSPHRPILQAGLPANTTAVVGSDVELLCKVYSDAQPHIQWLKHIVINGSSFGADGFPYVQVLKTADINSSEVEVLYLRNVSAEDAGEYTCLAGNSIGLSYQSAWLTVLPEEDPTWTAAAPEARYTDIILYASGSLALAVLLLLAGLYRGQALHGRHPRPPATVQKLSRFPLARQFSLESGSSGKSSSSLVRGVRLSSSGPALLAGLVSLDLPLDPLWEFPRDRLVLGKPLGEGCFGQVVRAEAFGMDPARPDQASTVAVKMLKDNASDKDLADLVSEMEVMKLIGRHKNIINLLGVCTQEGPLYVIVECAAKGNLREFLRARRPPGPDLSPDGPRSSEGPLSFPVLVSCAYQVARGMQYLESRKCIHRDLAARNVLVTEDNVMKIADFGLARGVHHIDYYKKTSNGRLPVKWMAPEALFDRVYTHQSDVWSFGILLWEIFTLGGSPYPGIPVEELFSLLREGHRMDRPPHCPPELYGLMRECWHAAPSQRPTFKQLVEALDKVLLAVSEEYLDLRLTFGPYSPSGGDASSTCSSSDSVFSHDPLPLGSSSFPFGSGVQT

Chain of Fibroblast growth factor receptor 3 (Homo sapiens) (P22607 23-806 limits assumed): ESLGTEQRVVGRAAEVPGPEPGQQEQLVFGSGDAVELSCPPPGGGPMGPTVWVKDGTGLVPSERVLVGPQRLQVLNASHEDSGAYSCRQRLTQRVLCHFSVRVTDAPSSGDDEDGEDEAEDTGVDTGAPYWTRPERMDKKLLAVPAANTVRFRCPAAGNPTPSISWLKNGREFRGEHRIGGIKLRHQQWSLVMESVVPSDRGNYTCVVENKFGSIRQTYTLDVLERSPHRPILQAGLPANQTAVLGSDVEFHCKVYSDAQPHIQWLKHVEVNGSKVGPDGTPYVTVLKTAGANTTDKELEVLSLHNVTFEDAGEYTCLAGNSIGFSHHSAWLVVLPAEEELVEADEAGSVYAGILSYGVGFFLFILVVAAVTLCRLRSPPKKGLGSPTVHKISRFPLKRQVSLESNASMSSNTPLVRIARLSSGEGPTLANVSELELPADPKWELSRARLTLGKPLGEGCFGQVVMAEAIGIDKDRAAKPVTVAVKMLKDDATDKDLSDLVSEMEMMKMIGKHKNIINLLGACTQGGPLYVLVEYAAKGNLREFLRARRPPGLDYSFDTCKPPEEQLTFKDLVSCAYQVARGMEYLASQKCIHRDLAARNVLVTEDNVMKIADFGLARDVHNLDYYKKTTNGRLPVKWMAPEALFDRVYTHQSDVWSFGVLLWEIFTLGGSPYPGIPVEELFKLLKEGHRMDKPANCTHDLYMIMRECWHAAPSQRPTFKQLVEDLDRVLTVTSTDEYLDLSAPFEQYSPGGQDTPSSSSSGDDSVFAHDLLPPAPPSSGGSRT
Chain of Fibroblast growth factor receptor 1 (Homo sapiens) (P11362 22-822 limits assumed): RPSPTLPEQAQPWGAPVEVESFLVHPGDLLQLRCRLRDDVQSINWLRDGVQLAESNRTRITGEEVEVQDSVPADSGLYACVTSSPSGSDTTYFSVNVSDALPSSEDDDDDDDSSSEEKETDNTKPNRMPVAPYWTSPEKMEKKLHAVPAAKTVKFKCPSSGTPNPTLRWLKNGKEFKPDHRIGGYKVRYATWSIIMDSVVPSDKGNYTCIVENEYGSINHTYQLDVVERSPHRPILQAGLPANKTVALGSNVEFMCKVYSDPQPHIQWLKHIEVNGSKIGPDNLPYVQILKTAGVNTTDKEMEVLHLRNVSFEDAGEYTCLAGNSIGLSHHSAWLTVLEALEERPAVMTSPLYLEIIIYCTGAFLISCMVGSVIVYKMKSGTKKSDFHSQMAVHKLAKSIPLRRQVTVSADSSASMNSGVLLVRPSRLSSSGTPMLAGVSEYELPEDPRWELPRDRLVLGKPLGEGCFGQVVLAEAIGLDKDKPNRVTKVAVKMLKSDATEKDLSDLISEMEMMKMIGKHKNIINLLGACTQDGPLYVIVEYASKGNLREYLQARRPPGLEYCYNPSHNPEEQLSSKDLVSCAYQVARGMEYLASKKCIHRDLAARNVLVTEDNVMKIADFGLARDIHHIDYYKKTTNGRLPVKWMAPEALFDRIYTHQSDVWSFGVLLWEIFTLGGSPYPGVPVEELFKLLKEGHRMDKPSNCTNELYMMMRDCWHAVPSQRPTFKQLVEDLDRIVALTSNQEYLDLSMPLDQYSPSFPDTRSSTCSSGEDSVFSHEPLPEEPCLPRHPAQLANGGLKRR
Chain of Fibroblast growth factor receptor 2 (Homo sapiens) (P21802 22-821 limits assumed): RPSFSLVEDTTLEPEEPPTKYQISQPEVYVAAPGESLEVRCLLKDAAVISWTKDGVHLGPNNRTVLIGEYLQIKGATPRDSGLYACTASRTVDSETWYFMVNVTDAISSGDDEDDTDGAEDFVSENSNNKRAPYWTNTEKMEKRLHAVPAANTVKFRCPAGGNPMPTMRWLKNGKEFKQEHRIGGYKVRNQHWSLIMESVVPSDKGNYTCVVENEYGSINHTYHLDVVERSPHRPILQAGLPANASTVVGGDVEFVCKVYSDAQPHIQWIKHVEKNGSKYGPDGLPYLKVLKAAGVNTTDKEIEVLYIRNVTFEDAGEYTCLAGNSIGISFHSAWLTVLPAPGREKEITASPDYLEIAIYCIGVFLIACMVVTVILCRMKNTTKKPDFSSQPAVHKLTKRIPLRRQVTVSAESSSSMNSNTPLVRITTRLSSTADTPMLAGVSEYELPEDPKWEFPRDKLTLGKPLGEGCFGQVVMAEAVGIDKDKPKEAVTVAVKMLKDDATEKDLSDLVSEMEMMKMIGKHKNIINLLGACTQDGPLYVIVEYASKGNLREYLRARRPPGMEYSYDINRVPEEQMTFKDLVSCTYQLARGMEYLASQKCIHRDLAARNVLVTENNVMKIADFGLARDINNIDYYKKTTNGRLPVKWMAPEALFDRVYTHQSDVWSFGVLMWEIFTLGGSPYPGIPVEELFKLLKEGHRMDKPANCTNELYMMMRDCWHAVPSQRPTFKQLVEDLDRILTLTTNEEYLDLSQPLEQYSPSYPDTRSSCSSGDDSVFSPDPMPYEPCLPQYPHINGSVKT
Chain of Receptor tyrosine-protein kinase erbB-2 (Homo sapiens) (P04626 whole entry): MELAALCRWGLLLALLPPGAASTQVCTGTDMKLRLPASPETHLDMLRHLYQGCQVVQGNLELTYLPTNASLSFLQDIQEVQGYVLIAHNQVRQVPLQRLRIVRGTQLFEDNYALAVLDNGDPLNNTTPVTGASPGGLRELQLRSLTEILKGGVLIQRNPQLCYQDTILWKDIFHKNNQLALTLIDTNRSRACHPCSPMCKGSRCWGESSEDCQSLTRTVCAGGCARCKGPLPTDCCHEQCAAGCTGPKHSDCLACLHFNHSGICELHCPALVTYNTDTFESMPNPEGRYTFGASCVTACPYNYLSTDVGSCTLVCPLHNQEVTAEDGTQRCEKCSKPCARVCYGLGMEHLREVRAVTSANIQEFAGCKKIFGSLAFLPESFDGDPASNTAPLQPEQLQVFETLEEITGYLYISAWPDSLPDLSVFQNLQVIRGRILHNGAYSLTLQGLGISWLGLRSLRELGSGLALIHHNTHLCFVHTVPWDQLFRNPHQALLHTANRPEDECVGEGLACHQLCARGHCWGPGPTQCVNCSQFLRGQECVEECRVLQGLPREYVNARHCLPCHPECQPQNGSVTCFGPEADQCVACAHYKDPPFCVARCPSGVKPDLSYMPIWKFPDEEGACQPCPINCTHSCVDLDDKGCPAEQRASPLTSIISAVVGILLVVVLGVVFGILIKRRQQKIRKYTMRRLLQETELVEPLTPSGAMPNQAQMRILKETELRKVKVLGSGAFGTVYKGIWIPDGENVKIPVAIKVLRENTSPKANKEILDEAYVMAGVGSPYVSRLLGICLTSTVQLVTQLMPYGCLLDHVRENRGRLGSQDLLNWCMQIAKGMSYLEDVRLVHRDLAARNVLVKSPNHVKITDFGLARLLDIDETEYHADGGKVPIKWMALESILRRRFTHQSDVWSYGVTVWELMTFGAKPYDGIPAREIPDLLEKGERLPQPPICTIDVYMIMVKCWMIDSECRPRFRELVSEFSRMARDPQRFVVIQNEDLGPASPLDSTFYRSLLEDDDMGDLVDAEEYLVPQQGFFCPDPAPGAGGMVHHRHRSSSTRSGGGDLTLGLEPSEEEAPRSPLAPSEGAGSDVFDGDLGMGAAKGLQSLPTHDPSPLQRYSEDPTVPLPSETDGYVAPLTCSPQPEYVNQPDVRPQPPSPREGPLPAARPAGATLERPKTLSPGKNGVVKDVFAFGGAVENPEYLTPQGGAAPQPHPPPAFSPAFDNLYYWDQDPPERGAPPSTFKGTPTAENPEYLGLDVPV

Structure (SMILES) | inhibition [1] [%] | inhibition [2] [%] | inhibition [3] [%] | inhibition [4] [%] | inhibition [5] [%] | inhibition [6] [%] | inhibition [7] [%] | inhibition [8] [%] | inhibition [9] [%] | inhibition [10] [%] | inhibition [11] [%] | inhibition [12] [%] | inhibition [13] [%] | inhibition [14] [%] | inhibition [15] [%] | inhibition [16] [%] | inhibition [17] [%] | inhibition [18] [%] | inhibition [19] [%] | inhibition [20] [%]
CC1=C(C(=O)Nc2ccc3[nH]ncc3c2)C(c2ccc(Cl)c(Cl)c2)CC(=O)N1 (centres undefined) | 12.5 | 3.28 | 2.88 | 1.18 | 1.59 | 0.3 | 0.63 | 8.29 | 17.8 | 1.45 | 1.24 | 1.63 | 2.35 | 0.69 | 8.25 | 0.22 | 20.4 | 2.17 | 14.1 | 1.31
COC(=O)Nc1nc2cc(Oc3ccc(NC(=O)Nc4cccc(C(=O)O)c4)cc3)ccc2[nH]1 | 3.77 | -0.56 | -3.97 | -2.57 | -4.05 | -0.03 | 3.5 | 2.52 | 0.22 | -1.22 | 2.49 | -0.49 | 0.5 | -4.37 | -2.27 | -3.37 | 5.77 | -1.47 | 11.9 | -6.8
COc1cc2ncn(-c3cc(OCc4ccccc4C(F)(F)F)c(C(N)=O)s3)c2cc1OC | 17.3 | 1.32 | 0.77 | 0.05 | 1.61 | 3.56 | 4.42 | 3.59 | 11.8 | 3.4 | 10.5 | 2.56 | 1.4 | -0.93 | 13 | 2.62 | 20.9 | 6.21 | 18.2 | -3.31
CN1CCC(C(=O)Nc2n[nH]c3nnc(-c4ccccc4)cc23)CC1 | 3.41 | 6.23 | 4.08 | 2.18 | 1.12 | 5.08 | 14.2 | 17.7 | 24.2 | 3.91 | 5.92 | 3.95 | 3.43 | 5.69 | 4.3 | 5.82 | 5.58 | 5.57 | 4.99 | -8.44
COC(=O)Nc1nc2cc(Oc3cccc(NC(=O)Nc4cc(C(F)(F)F)ccc4F)c3)ccc2[nH]1 | 8.15 | 2.88 | 0.33 | 0.65 | 2.71 | -1.15 | -2.43 | 3.99 | 6.3 | 0.75 | 1.61 | -0.51 | 0.56 | -2.84 | 0 | -1.71 | 2.62 | 0.57 | 1.54 | -1.4
O=C1NC(=O)C(N2CCc3ccccc32)=C1c1ccc(Cl)cc1 | 12.6 | 7.43 | 6.04 | 3.92 | 1.54 | 0.97 | -4.09 | 8.85 | 24 | 2.88 | 6.71 | 4.08 | 7.35 | 5.27 | 13 | 6.84 | 14 | 8.07 | 11.6 | -1.04
CC1=C(C(=O)Nc2ccc3[nH]ncc3c2)C(c2ccc3ccccc3c2)CC(=O)N1 (centres undefined) | 8.42 | 4.2 | 4.54 | 3.21 | 3.76 | 0.89 | 2.88 | 12.7 | 39.6 | 2.1 | 7.14 | 1.76 | 2.99 | 1.46 | 13.2 | 5.6 | 31.6 | 9.54 | 22.8 | 0.62
CS(=O)(=O)CCNCc1ccc(-c2ccc3ncnc(Nc4ccc(OCc5cccc(F)c5)c(C(F)(F)F)c4)c3c2)o1 | 4.49 | 6.25 | 3.96 | 2.87 | 0.47 | 3.41 | 7.46 | 8.49 | 16.9 | 4.27 | 1.93 | 2.48 | 2.85 | -1.13 | 2.33 | 3.18 | 4.51 | 4.79 | 3.38 | 
CS(=O)(=O)CCNCc1ccc(-c2ccc3ncnc(Nc4ccc(OCc5ccccc5)c(Cl)c4)c3c2)o1 | 11.5 | -0.46 | 2.9 | 1.93 | 2.4 | 21.5 | 69.5 | 59.8 | 88.1 | 4.02 | 10.4 | 0.53 | 0.08 | 0.78 | 3.71 | 0.57 | 5.46 | 2.05 | 4.98 | -0.26
Nc1nc(-c2ccc3c(c2)C(=Cc2cc(Br)c(O)c(Br)c2)C(=O)N3)cs1 | -1.17 | -1.61 | -4.71 | -0.3 | -2.45 | -4.27 | 2.84 | -6.34 | -0.4 | 5.18 | 3.05 | -2.93 | -3.65 | -5.75 | -1.36 | -1.12 | 1.88 | -0.11 | 1.45 | -4.66
